Inconclusive results are not listed. Calls of active or inactive are those of the source. Unless noted, calls come from the whole dose curve; as a rule, active = well fitted curve in the direction sought with a large enough effect in the repeat runs; inconclusive = weak or mixed curves; inactive = no such curve, though single readings can be large; an effect the other way counts as inactive or inconclusive. Positions of bridges follow the written chain, without caps; N, C: chain ends. Non-standard residues stand in square brackets, D forms with d. Residues, ends and D or L forms follow the SMILES beside them. Orn = NCCC[C@H](N)C(=O)O; Mpa = O=C(O)CCS
Columns and labels:
[1] = qHTS assay to identify aromatase inhibitors - cell viability counter screen (AID 743084);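 note: cells stimulated with testosterone during compound exposure; nearly all actives have a fitted effect of over 55% in size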; note: potency is the fitted concentration of half-maximal effect
[2] = biological target: Aryl hydrocarbon receptor (Homo sapiens) (UniProt P35869); test: qHTS assay to identify small molecule that activate the aryl hydrocarbon receptor (AhR) signaling pathway (AID 743085); note: nearly all actives have a fitted effect of over 15% in size; note: potency is the fitted concentration of half-maximal effect;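 for activation: HG2L7.5c1 human HepG2 liver cells with stably integrated DRE-driven firefly reporter; series mostly up to about 70 µM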
Method in brief: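 HepG2 cells stably carrying a 20-DRE firefly luciferase reporter (HG2L7.5c1) treated with compound for 24 hr at 37C. Luciferase read by ONE-Glo luminescence, with CellTiter-Fluor viability read first.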

[3] = qHTS assay to identify small molecule that activate the aryl hydrocarbon receptor (AhR) signaling pathway - cell viability counter screen (AID 743086); note: nearly all actives have a fitted effect of over 45% in size; note: potency is the fitted concentration of half-maximal effect
Method in brief: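 HepG2-AhR-luc (HG2L7.5c1) cells, 4000/well, were preincubated 5 h at 37C, exposed to compound in qHTS format for 24 hr at 37C, then given CellTiter-Fluor for 30 min; viability was read as fluorescence in the reporter wells.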

[4] = biological target: Peroxisome proliferator-activated receptor gamma (Homo sapiens) (UniProt P37231); test: qHTS assay to identify small molecule agonists of the peroxisome proliferator-activated receptor gamma (PPARg) signaling pathway (AID 743094; active = well fitted activation curve with a large enough effect in the signal ratio in the repeat runs, not every such curve was filed as active; the % refers to the signal ratio)
Method in brief: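 HEK293H PPARg-bla cells, 5 h settle at 37C/5% CO2; compound (DMSO) 17 h, 37C; B/G FRET substrate 1 h RT; fluorescence intensity read-out. qHTS format.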

[5] = qHTS assay to identify small molecule phospholipidosis (PLD) inducers (AID 1259344; active = well fitted curve in the direction sought with a large enough effect; an effect the other way counts as inactive or inconclusive)
Method in brief: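 After 4 h attachment on collagen I, HepG2 cells were dosed with compound alongside LipidTOX Red, kept 24 h at 37 C, fixed, and imaged for lamellar phospholipid pits.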
% is set by controls: 0 for no effect and ±100 for the full control effect.

Peroxisome proliferator-activated receptor gamma (Homo sapiens), sequence (P37231 whole entry, looked up): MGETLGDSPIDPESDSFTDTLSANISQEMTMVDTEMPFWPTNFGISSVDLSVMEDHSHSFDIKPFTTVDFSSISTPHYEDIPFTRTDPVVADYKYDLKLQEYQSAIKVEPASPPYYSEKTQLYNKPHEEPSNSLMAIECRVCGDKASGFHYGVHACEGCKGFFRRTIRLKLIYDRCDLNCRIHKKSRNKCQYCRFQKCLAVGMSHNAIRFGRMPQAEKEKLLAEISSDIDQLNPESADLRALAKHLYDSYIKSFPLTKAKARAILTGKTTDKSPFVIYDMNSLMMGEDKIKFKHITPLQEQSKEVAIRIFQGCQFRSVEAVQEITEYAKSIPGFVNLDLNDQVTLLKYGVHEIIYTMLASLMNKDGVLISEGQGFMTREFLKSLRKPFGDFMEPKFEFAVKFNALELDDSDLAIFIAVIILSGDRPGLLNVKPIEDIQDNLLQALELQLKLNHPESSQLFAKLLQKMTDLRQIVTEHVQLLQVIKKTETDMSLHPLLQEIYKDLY
Aryl hydrocarbon receptor (Homo sapiens), sequence (P35869 whole entry, looked up): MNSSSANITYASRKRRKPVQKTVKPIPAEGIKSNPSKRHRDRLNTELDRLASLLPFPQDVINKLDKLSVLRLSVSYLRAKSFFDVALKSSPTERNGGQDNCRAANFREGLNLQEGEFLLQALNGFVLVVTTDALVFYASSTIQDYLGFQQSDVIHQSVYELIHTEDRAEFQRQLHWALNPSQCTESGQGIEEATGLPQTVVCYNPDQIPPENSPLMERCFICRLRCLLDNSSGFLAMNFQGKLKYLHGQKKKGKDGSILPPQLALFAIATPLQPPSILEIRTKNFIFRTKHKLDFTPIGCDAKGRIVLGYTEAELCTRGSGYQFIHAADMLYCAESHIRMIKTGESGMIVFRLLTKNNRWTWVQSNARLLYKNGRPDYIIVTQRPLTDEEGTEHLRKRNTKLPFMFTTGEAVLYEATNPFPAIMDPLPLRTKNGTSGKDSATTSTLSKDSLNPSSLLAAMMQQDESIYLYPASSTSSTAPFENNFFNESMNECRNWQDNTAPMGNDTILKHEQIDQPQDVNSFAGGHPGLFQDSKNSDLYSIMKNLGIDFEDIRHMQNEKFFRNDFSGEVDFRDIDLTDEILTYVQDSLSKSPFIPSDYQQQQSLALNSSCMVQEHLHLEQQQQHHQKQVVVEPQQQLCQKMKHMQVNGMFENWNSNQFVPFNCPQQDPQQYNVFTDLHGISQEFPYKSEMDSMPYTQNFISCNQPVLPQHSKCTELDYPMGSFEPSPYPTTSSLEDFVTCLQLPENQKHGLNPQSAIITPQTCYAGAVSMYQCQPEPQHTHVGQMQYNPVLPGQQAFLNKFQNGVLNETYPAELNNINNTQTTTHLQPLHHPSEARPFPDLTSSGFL

CC(C)(C)CC(=O)OCC(=O)[C@@]12OC(C)(C)O[C@@H]1C[C@H]1[C@@H]3CCC4=CC(=O)C=C[C@]4(C)[C@@]3(F)[C@@H](O)C[C@@]12C
inactive: Potency [1] | Potency [2] | Potency [3] | Potency [4] | Potency [5]

O=C(O)c1ccc(OCCn2ccnc2)cc1
inactive: Potency [1] | Potency [2] | Potency [3] | Potency [4] | Potency [5]

CCCN(CC)C(CC)C(=O)Nc1c(C)cccc1C (stereo not drawn)
inactive: Potency [1] | Potency [2] | Potency [3] | Potency [4] | Potency [5]

COc1cc(S(C)=O)ccc1-c1nc2ncccc2[nH]1 (stereo not drawn)
inactive: Potency [1] | Potency [3] | Potency [4] | Potency [5]
active: Potency [2] 2.11 µM

COCC1=C(C(=O)OC(C)OC(=O)OC(C)C)N2C(=O)[C@@H](NC(=O)/C(=N\OC)c3csc(N)n3)[C@H]2SC1 (stereo partly drawn)
inactive: Potency [1] | Potency [2] | Potency [3] | Potency [4] | Potency [5]

Cn1cc(NC(=O)c2cc(NC(=O)c3cc(NC=O)cn3C)cn2C)cc1C(=O)NCCC(=N)N
inactive: Potency [1] | Potency [2] | Potency [3] | Potency [4] | Potency [5]

CCC(c1ccccc1)c1noc(CCN(CC)CC)n1 (stereo not drawn)
inactive: Potency [1] | Potency [2] | Potency [3] | Potency [4] | Potency [5]

CCOC(=O)COc1ccc2c(C)c(CCN(CC)CC)c(=O)oc2c1
inactive: Potency [1] | Potency [2] | Potency [3] | Potency [4] | PLD induction [5] -3.34% [at 7.66 µM]

CNC[C@@H]1CC[C@@H](N)[C@@H](O[C@H]2[C@H](O)[C@@H](O[C@H]3OC[C@](C)(O)[C@H](NC)[C@H]3O)[C@H](N)C[C@@H]2N)O1
inactive: Potency [1] | Potency [2] | Potency [3] | Potency [4] | PLD induction [5] -1.48% [at 7.66 µM]

CC(O)[C@@H]1NC(=O)[C@H](CCCCN)NC(=O)[C@@H](Cc2c[nH]c3ccccc23)NC(=O)[C@H](Cc2ccccc2)NC(=O)[C@@H](NC(=O)[C@H](N)Cc2ccccc2)CSSC[C@@H](C(=O)N[C@H](CO)[C@@H](C)O)NC1=O (stereo partly drawn)
inactive: Potency [1] | Potency [2] | Potency [3] | Potency [4] | Potency [5]

c1cnc2cc3c(cc2n1)[C@@H]1CNC[C@H]3C1
inactive: Potency [1] | Potency [2] | Potency [3] | Potency [4] | Potency [5]

NCCC(=O)[N-][C@@H](Cc1cnc[nH]1)C(=O)O.[Zn]
inactive: Potency [1] | Potency [2] | Potency [3] | Potency [4] | Potency [5]

CO[C@H]1C[C@H](O[C@H]2[C@H](C)[C@@H](O[C@@H]3O[C@H](C)C[C@H](N(C)C)[C@H]3OC(C)=O)[C@@H](C)C[C@]3(CO3)C(=O)[C@H](C)[C@@H](OC(C)=O)[C@@H](C)[C@@H](C)OC(=O)[C@@H]2C)O[C@@H](C)[C@@H]1OC(C)=O
inactive: Potency [1] | Potency [2] | Potency [3] | Potency [4] | Potency [5]

CCCCCC(O)/C=C/C=O (stereo not drawn)
inactive: Potency [1] | Potency [2] | Potency [3] | Potency [4] | Potency [5]

O=C[C@H](O)[C@@H](O)[C@H](O[C@H]1O[C@H](CO)[C@@H](O[C@H]2O[C@H](CO)[C@@H](O)[C@H](O)[C@H]2O)[C@H](O)[C@H]1O)[C@H](O)CO
inactive: Potency [1] | Potency [2] | Potency [3] | Potency [4] | Potency [5]

CO[C@@H]1[C@@H](O[C@@H]2O[C@H](C)[C@@H](O[C@H]3C[C@@](C)(O)[C@@H](OC(=O)CC(C)C)[C@H](C)O3)[C@H](N(C)C)[C@H]2O)[C@@H](CC=O)C[C@@H](C)[C@@H](O)/C=C/C=C/C[C@@H](C)OC(=O)C[C@H]1O
inactive: Potency [1] | Potency [2] | Potency [3] | Potency [4] | Potency [5]

CN(C(=O)CO)c1c(I)c(C(=O)NCC(O)CO)c(I)c(C(=O)NCC(O)CO)c1I (stereo not drawn)
inactive: Potency [1] | Potency [2] | Potency [3] | Potency [4] | Potency [5]

N[C@@H](C(=O)N[C@@H]1C(=O)N2C(C(=O)O)=C(CSc3cn[nH]n3)CS[C@H]12)c1ccc(O)cc1
inactive: Potency [1] | Potency [2] | Potency [3] | Potency [4] | Potency [5]

CN[C@@H]1CCc2[nH]c3ccc(C(N)=O)cc3c2C1
inactive: Potency [1] | Potency [2] | Potency [3] | Potency [4] | PLD induction [5] -1.34% [at 1.53 µM]

CS(=O)(=O)NC(=O)CCC/C=C\C[C@H]1C(=O)C[C@@H](O)[C@@H]1/C=C/[C@H](O)COc1ccccc1
inactive: Potency [1] | Potency [2] | Potency [3] | Potency [4] | Potency [5]

Nc1c(Br)cc(Br)cc1CNC1CCC(O)CC1 (stereo not drawn)
inactive: Potency [1] | Potency [2] | Potency [3] | Potency [4] | Potency [5]

CCCCCCCCCCCCCCCCSCC(COC)COP(=O)([O-])OCC[N+](C)(C)C (stereo not drawn)
inactive: Potency [1] | Potency [2] | Potency [3] | Potency [4] | Potency [5]

C[C@@H]1C[C@H]2C3C[C@H](F)C4=CC(=O)C=CC4(C)[C@@]3(F)[C@@H](O)CC2(C)[C@@]1(O)C(=O)COC(=O)C(C)(C)C (stereo partly drawn)
inactive: Potency [1] | Potency [3] | Potency [4] | Potency [5]

O=P(O)(O)C(O)(Cc1cnc2ccccn12)P(=O)(O)O
inactive: Potency [1] | Potency [3] | Potency [4] | Potency [5]

C/C1=C2N=C(/C=C3N=C(/C(C)=C4\[N-]C(C(CC(N)=O)C4(C)CCC(=O)NCC(C)OP(=O)([O-])OC4C(CO)OC(n5cnc6cc(C)c(C)cc65)C4O)C4(C)N=C1C(CCC(N)=O)C4(C)CC(N)=O)C(CCC(N)=O)C\3(C)C)C(CCC(N)=O)C/2(C)CC(N)=O.[CH3-].[Co+3] (stereo not drawn)
active: Potency [1] 23.7 µM | Potency [3] 26.6 µM
inactive: Potency [4] | Potency [5]

CC(=O)OCC(=O)[C@@]1(O)[C@H](C)C[C@H]2[C@@H]3C[C@H](F)C4=CC(=O)C=C[C@]4(C)[C@H]3[C@@H](O)C[C@@]21C
inactive: Potency [1] | Potency [3] | Potency [5]

CCCCCCCCCCCCCCCC(=O)OCCC1CCN(CCCN2c3ccccc3Sc3ccc(S(=O)(=O)N(C)C)cc32)CC1
inactive: Potency [1] | Potency [2] | Potency [4] | Potency [5]

NCCCC[C@H](NC(=O)[C@@H]1CCCN1C(=O)[C@@H]1CSSC[C@H](N)C(=O)N[C@@H](Cc2ccccc2)C(=O)N[C@@H](Cc2ccccc2)C(=O)N[C@@H](CCC(N)=O)C(=O)N[C@@H](CC(N)=O)C(=O)N1)C(=O)NCC(N)=O
inactive: Potency [1] | Potency [3] | Potency [4] | Potency [5]

CC[C@H]1OC(=O)[C@H](C)[C@@H](O[C@H]2C[C@@](C)(OC)[C@@H](O)[C@H](C)O2)[C@H](C)[C@@H](O[C@@H]2O[C@H](C)C[C@H](N(C)C)[C@H]2O)[C@](C)(O)C[C@@H](C)[C@@H]2N[C@@H](COCCOC)O[C@@H]([C@H]2C)[C@]1(C)O
inactive: Potency [1] | Potency [3] | Potency [4] | Potency [5]

CCC(CN)CC(C)CCNCC(O)CNCC(C)CC(CC)CN (stereo not drawn)
inactive: Potency [1] | Potency [3] | Potency [4] | PLD induction [5] -0.745% [at 7.66 µM]

Cn1nnnc1SCC1=C(C(=O)O)N2C(=O)[C@@H](NC(=O)[C@H](O)c3ccccc3)[C@H]2SC1
inactive: Potency [1] | Potency [3] | Potency [4] | Potency [5]

CC(=O)O[C@H]1CC[C@@]2(C)C(=CC[C@@H]3[C@@H]2CC[C@]2(C)C(c4cccnc4)=CC[C@@H]32)C1
inactive: Potency [1] | Potency [3] | Potency [4] | Potency [5]

O=C(O)c1cc2ccccc2c(Cc2c(O)c(C(=O)O)cc3ccccc23)c1O
inactive: Potency [1] | Potency [3] | Potency [5]

CO/N=C(\C(=O)N[C@@H]1C(=O)N2C(C(=O)OCOC(=O)C(C)(C)C)=C(/C=C\c3scnc3C)CS[C@H]12)c1csc(N)n1
inactive: Potency [1] | Potency [2] | Potency [4] | PLD induction [5] -0.933% [at 7.66 µM]

O=C(NOC[C@H](O)CO)c1ccc(F)c(F)c1Nc1ccc(I)cc1F
inactive: Potency [1] | Potency [3] | Potency [4] | Potency [5]

CN1CCc2c(c3ccccc3n2Cc2ccccc2)C1
inactive: Potency [1] | Potency [2] | Potency [4] | Potency [5]

CC1(C)S[C@@H]2[C@H](NC(=O)C(C(=O)Oc3ccc4c(c3)CCC4)c3ccccc3)C(=O)N2[C@H]1C(=O)O (stereo partly drawn)
inactive: Potency [1] | Potency [3] | Potency [4] | Potency [5]

O=C(Nc1ccc(Br)cc1)c1cc(Br)c(Br)s1
active: Potency [2] 16.8 µM
inactive: Potency [1] | Potency [4] | Potency [5]

Clc1ccc(COC(Cn2ccnc2)c2ccc(Cl)cc2Cl)c(Cl)c1 (stereo not drawn)
inactive: Potency [1] | Potency [3] | Potency [4] | Potency [5]

OC(CN1CCCCC1)c1cc(-c2ccccc2)on1 (stereo not drawn)
inactive: Potency [1] | Potency [3] | Potency [4] | Potency [5]

CCC(=O)O[C@H]1CC[C@H]2[C@@H]3CCc4cc(O)ccc4[C@H]3CC[C@]12C
inactive: Potency [1] | Potency [3] | Potency [4] | Potency [5]

C=C[C@]1(C)C[C@@H](OC(=O)CO)[C@]2(C)[C@H](C)CC[C@]3(CCC(=O)[C@H]32)[C@@H](C)[C@@H]1O
inactive: Potency [1] | Potency [3] | Potency [4] | Potency [5]

NC[C@@H]1O[C@H](O[C@H]2[C@@H](O)[C@H](O[C@@H]3[C@@H](O)[C@H](N)C[C@H](N)[C@H]3O[C@H]3O[C@H](CN)[C@@H](O)[C@H](O)[C@H]3N)O[C@@H]2CO)[C@H](N)[C@@H](O)[C@@H]1O
inactive: Potency [1] | Potency [2] | Potency [4] | Potency [5]

COc1cc([C@@H]2c3cc4c(cc3C(O[C@@H]3O[C@@H]5CO[C@@H](C)O[C@H]5[C@H](O)[C@H]3O)C3COC(=O)[C@@H]32)OCO4)cc(OC)c1OP(=O)(O)O (stereo partly drawn)
inactive: Potency [1] | Potency [3] | Potency [4] | PLD induction [5] 0.0559% [at 1.53 µM]

CCN(CC)CCOC(=O)c1ccc(N)cc1Cl
inactive: Potency [1] | Potency [3] | Potency [4] | Potency [5]

CN(CC(=O)N1CCOCC1)Cc1c(Cl)cccc1NC(=O)c1ccccc1
active: Potency [2] 13.3 µM
inactive: Potency [1] | Potency [4] | Potency [5]

CCOc1ccc(C[C@H]2NC(=O)CCSSC[C@@H](C(=O)N3CCC[C@H]3C(=O)N[C@@H](CCCN)C(=O)NCC(N)=O)NC(=O)[C@H](CC(N)=O)NC(=O)[C@H]([C@@H](C)O)NC(=O)[C@H]([C@@H](C)CC)NC2=O)cc1 ([Mpa][dY](Et)ITNCP[Orn]G-NH2; disulfide 1-6)
inactive: Potency [1] | Potency [2] | Potency [4] | Potency [5]

CCC[C@@]1(CCc2ccccc2)CC(O)=C([C@H](CC)c2cccc(NS(=O)(=O)c3ccc(C(F)(F)F)cn3)c2)C(=O)O1
inactive: Potency [1] | Potency [3] | PLD induction [5] -4.07% [at 7.66 µM]

CN[C@@H]1[C@@H](O)[C@@H](O[C@@H]2[C@@H](O)[C@H](OC3OC(CN)=CCC3N)[C@@H](N)C[C@H]2N)OC[C@]1(C)O (stereo partly drawn)
inactive: Potency [1] | Potency [3] | Potency [4] | Potency [5]

Cc1cc(-n2c(=O)[nH]c(=O)n(C)c2=O)ccc1Oc1ccc(S(=O)(=O)C(F)(F)F)cc1
inactive: Potency [1] | Potency [3] | Potency [5]
